Screening results (PubChem)
An excerpt weighted towards active compounds, which were near 19% of everything screened.
HT1080NT lethal – kills 2HG-producing HT-1080-NT fibrosarcoma cells; actives 1.6% (n = 360,000); HT-1080-NT fibrosarcoma viability, CellTiter-Glo ATP luminescence, 48 h; Potency, µM (highest dose often 46.1 µM), without a hit: top-dose activity, negative = less viability, hits mostly cytotoxic;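 further: NT is the 2HG producing partner of a matched IDH1 knockdown line; 0% = DMSO-treated cells and -100% = media-only wells without cells; nearly all actives have a fitted effect of over 55% in size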
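A 48-hour cytotoxicity screen used HT-1080-NT cells plated 2 hours before compound delivery. ATP-based CellTiter-Glo luminescence measured viability, normalized to DMSO and no-cell controls.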
HT1080 IDH1KD tx – toxicity to HT-1080 IDH1 knockdown cells (counter line); HT-1080 IDH1 knockdown viability, ATP luminescence, 48 h; AID 686971; actives 2% (n = 360,000); Potency, µM (titrated, usually from 46.1 µM), for inactives: top-dose activity, negative = toxicity, usual class: cytotoxic;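 further: 0% = DMSO wells and -100% = cell-free medium wells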
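Luminescent ATP read-out (CellTiter-Glo, 10 min at room temperature) after 48 h compound exposure at 37 °C gave viability of IDH1-knockdown HT-1080 cells. Activity was normalised to DMSO and cell-free wells, then fitted as concentration-response curves.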
KB-3-1 cytotox – kills parental KB-3-1 adenocarcinoma cells; AID 1347075; Potency, µM (doses to about 46.1 µM), most hits filed as cytotoxic; actives 1.4% (n = 400,000); KB-3-1 viability, CellTiter-Glo ATP luminescence, 72 h; further: nearly all actives have a fitted effect of over 60% in size
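Viability of parental KB-3-1 cells, measured by CellTiter-Glo luminescence, followed a 72 h incubation at 37 °C with pinned compounds in phenol-red-free DMEM containing 10% FBS.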
TDP1 cell CPT – growth inhibition of DT40 Tdp1-/-;hTDP1 cells with camptothecin (screen for TDP1 inhibitors) | chicken DT40 Tdp1-/-;hTDP1 cells + 20 nM CPT, ATP luminescence, 48 h | Potency, µM (series often up to 46.2 µM), for inactives: at the highest dose activity change, negative = growth inhibition, actives largely listed as inhibitors | actives 12% (n = 420,000) | AID 686979; further: nearly all actives have a fitted effect of over 55% in size
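Chicken DT40 Tdp1-/- cells complemented with human TDP1, 400 cells/well, exposed to compounds plus 20 nM camptothecin for at least 48 h at 37 C; viability read as ATP content by CellTiter-Glo luminescence.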
KB-V1 cytotox – KB-V1 MDR subline cytotoxicity; KB-V1 MDR cells viability, CellTiter-Glo, 72 h; Potency, µM (top dose mostly 46.1 µM), hits mostly cytotoxic; actives 3.4% (n = 400,000); further: nearly all actives have a fitted effect of over 60% in size
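Luminescent ATP read-out (CellTiter-Glo, 10 min) measures survival of drug-selected KB-V1 MDR cells after 72 h, 37 degrees C compound exposure. Medium: phenol-red-free DMEM, 10% FBS. Values from fitted concentration-response curves.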
TDP1 cell noCPT – qHTS for Inhibitors of human tyrosyl-DNA phosphodiesterase 1 (TDP1): qHTS in cells in absence of CPT; DT40 Tdp1-/- hTDP1 cells, no CPT, ATP luminescence, 48 h; Potency, µM (titrated, usually from 46.2 µM), for inactives: at the highest dose activity change, negative = growth inhibition, most hits filed as inhibitors; actives 15% (n = 420,000); further: nearly all actives have a fitted effect of over 55% in size
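Camptothecin absent (DMSO only). Human TDP1-complemented DT40 knockout cells, 400 cells/well, 37 °C for minimum 48 hr; ATP measured via CellTiter-Glo, 30 min dark incubation, luminescence.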
Starred values were filed as active, the others as inactive; i = inactive; ? = inconclusive; nt = not tested or not shown; [ ] = remark or other dose. The call rests on the fitted dose curve; in most records, active means well fitted curve in the direction sought with a large enough effect; inconclusive means small, poorly fitted or top-dose-only effect, or another doubt; inactive means no such curve, though single readings can be large; an effect the other way counts as inactive or inconclusive. Unless noted, on the % scale 0 is the no-effect control and ±100 the full control effect; potency means the concentration at half of the fitted maximal effect.

SMILES | HT1080NT lethal | HT1080 IDH1KD tx | KB-3-1 cytotox | TDP1 cell CPT | KB-V1 cytotox | TDP1 cell noCPT
Cc1csc(Sc2nc3c(c(=O)[nH]c(=O)n3C)n2Cc2ccccc2Cl)n1 | -9% | -1% | i | ? | ? | ?
CCOc1cc(C(=O)NCCc2sc(-c3ccc(F)cc3)nc2C)cc(OCC)c1OCC | nt | nt | i | ? | i | ?
COc1ccc(OC)c(NC(=O)Cn2c(CCC(=O)O)ccc2-c2ccc(C)cc2)c1 | 0% | -7% | i | -5% | ? | -10%
CC(O)(CS(=O)(=O)Cc1ccccc1)c1ccccc1Cl (stereo unspecified) | -1% | 0% | i | -29% | i | 13%
CCCC(C)(C)C(=O)N1CCC1(C)C(=O)Nc1cccc(OC)c1 (stereo unspecified) | 17% | -1% | i | ? | ? | ?
Cc1cccc(N2CCN(C(=S)NCCc3ccccc3)CC2)c1C | 11% | 14% | i | -1% | ? | ?
CCN(C[C@H]1N[C@@](Cc2ccccc2)(C(=O)OC)[C@H]2C(=O)N(Cc3ccccc3)C(=O)[C@@H]12)S(=O)(=O)c1ccc(C(C)(C)C)cc1 | 11% | 6% | i | ? | i | 16µM*
CCCCC(=O)N(C)c1c(C)nc2ccc(C(=O)N3CCN(c4ccccc4)CC3)cn12 | -1% | 15% | i | -27% | i | -22%
Cc1ccc(NS(=O)(=O)c2ccc(N3CCN(c4ccc(O)cc4)CC3)c([N+](=O)[O-])c2)c(C)c1 | ? | ? | ? | ? | ? | 16µM*
O=[N+]([O-])c1ccc(NS(=O)(=O)c2ccc(Cl)c(Cl)c2)cc1 | 16µM* | 18µM* | ? | 9.2µM* | ? | 10µM*
CCOC(=O)c1sc(-c2cccc(C(F)(F)F)c2)nc1O | -13% | 4% | ? | ? | i | 21µM*
COc1ccc(C[C@H]2CN3C(=NC[C@@H]3C(C)C)N2CCNC(=O)CCC2CCCCC2)cc1 | -1% | -19% | i | 8.2µM* | i | 7.3µM*
CCCCOCCCNc1ncnc2c1[nH]c1ccccc12 | 13µM* | 18µM* | 2.6µM* | 2.1µM* | 1.6µM* | 2.3µM*
CC(=O)c1ccc(Nc2ncnc3ccc(Br)cc23)cc1 | -6% | 2% | i | -22% | i | ?
CCc1noc(-c2ccc(N3CCC(C)CC3)c([N+](=O)[O-])c2)n1 | nt | nt | i | 18µM* | i | ?
CSc1ccc(Cn2c(C)c(C(=O)NCc3cccc(C(F)(F)F)c3)sc2=O)cc1 | -18% | -16% | i | ? | ? | ?
COc1ccc(NC(=O)C2CC(=O)n3cnnc3S2)cc1 (stereo unspecified) | -1% | 6% | i | 2.3µM* | i | 4.6µM*
CCOC(=O)c1c(C)oc2c(Cl)cc(NS(=O)(=O)c3ccc(Cl)c(C)c3)cc12 | nt | nt | ? | ? | ? | 26µM*
CCN(CC)S(=O)(=O)c1ccc(-c2cn3cc(Cl)ccc3n2)cc1 | 0% | -2% | ? | ? | ? | 18µM*
O=C(/C=C/c1ccc(Cl)cc1)N1CCN(c2ccc(Cl)cc2[N+](=O)[O-])CC1 | -6% | -7% | i | ? | i | ?
CC1=C(C(=O)N2CCOCC2)CC(CC(=O)NCCCN(C)C)C(=O)N1CCCN1CCCC1=O (stereo unspecified) | 5% | 21% | i | -5% | i | -14%
COc1ccc(-n2cc(C#N)c(=O)n(Cc3ccc(F)cc3)c2=O)cc1 | ? | ? | i | 21µM* | ? | 15µM*
CC(Oc1cccc(Cl)c1)C(=O)Nc1cc(S(=O)(=O)N2CCOCC2)ccc1N1CCCCC1 (stereo unspecified) | -29% | -12% | ? | ? | 18µM* | 21µM*
O=C(N[C@@H]1c2ccccc2C2(CCN(Cc3c(O)ccc4ccccc34)CC2)[C@H]1O)c1ccccc1 | nt | nt | nt | -11% | nt | -24%
CCOC(=O)c1c(NC(=O)CSc2nc(-c3ccc(OC)cc3)cc(C(F)(F)F)n2)sc(C)c1C | nt | nt | i | ? | i | ?
SMILES | HT1080NT lethal | HT1080 IDH1KD tx | KB-3-1 cytotox | TDP1 cell CPT | KB-V1 cytotox | TDP1 cell noCPT
CCSc1nnc(NC(=O)CSc2nccn2-c2cc(C)cc(C)c2)s1 | 19% | 13% | i | -3% | i | -3%
Cc1ccc(Cc2c(-c3ccccc3)nc3c(Cl)cc(C(F)(F)F)cn23)cc1 | -9% | -3% | i | -4% | i | -3%
Cc1ccc(NC(=O)C(=O)NCc2ccc(/C=C(/C#N)C(=O)NCc3cccnc3)o2)cc1C | 10% | 1% | i | ? | ? | 16µM*
CCc1c(C)sc(NC(=O)CSc2nc3c(c(C(F)(F)F)n2)CCc2ccccc2-3)c1C#N | 0% | -1% | ? | 21µM* | ? | ?
S=C(NCc1cccs1)Nc1ccccc1Cl | 0% | 5% | i | -11% | 26µM* | -29%
Cc1ccc(CCNC(=O)C2CCCN(c3ncnc4c3nc3n4CCCCC3)C2)cc1 (stereo unspecified) | -1% | 10% | i | ? | ? | -19%
COC(=O)c1cc(C#N)c(NCc2ccccc2)nc1C | -12% | -24% | i | ? | i | 16µM*
C[C@@H]1C(=O)O[C@H]2[C@@H](O)[C@@]34[C@H]5CC(C(C)(C)C)[C@]36[C@@H](OC(=O)[C@@H]6O)O[C@@]4(C(=O)O5)[C@@]12O (stereo partly specified) | nt | nt | nt | 2% | nt | -11%
CC(=O)N1CCCc2cc(S(=O)(=O)N3CCC(C(=O)NCCC(C)C)CC3)ccc21 | nt | nt | i | 9% | i | -7%
Cc1cccc(OCC(=O)N2CCN(c3nnc(-c4ccccc4)c4ccccc34)CC2)c1 | -4% | -14% | i | ? | ? | 18µM*
O=C(Nc1ccccc1N1CCCCC1)c1ccc(F)c(S(=O)(=O)N2CCOCC2)c1 | -17% | -13% | ? | 16µM* | i | 21µM*
OC(CN1CCN(c2ccccc2)CC1)Cn1c2ccccc2c2ccccc21 (stereo unspecified) | 6% | 0% | ? | 18µM* | i | 13µM*
Cc1cccc(C)c1NC(=O)C(c1ccnc2ccccc12)n1c(=O)c(-c2ccccc2)nc2ccccc21 (stereo unspecified) | -15% | -16% | i | ? | ? | 15µM*
